The source made the active and inactive calls. Unless noted, the rule behind the calls is not given here.
Columns and labels:
[1] = A549 cell viability effects, profiling panel, calcein-AM fluorescence, 48 h, basal (AID 1162); conditions: higher = more signal; note: test concentration not given here
[2] = adipocyte viability effects, profiling panel, cell-based, 3T3-L1 adipocytes, calcein-AM fluorescence, 48 h, basal (AID 1163); conditions: 3T3-L1 adipocytes viability, higher = more signal; note: test concentration not given here
[3] = HepG2 cell viability effects, profiling panel, calcein-AM fluorescence, 48 h, basal (AID 1164); conditions: higher = more signal; note: test concentration not given here
[4] = MM1S cell viability effects, profiling panel, calcein-AM fluorescence, 48 h, basal (AID 1165); conditions: higher = more signal;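 note: viability of MM1S multiple myeloma cells under basal unstimulated conditions; test concentration not given here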
[5] = basal RPMI8226 viability, no added stimulus, profiling panel, cell-based, calcein-AM fluorescence, 48 h, PK04 Diversity Set (AID 1166); conditions: RPMI8226 myeloma viability, higher = more signal;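 note: cells grown under basal conditions without added stimulus; test concentration not given here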
[6] = basal HepG2 mitochondrial membrane potential changes, profiling panel, cell-based, JC-1 fluorescence, 24 h, 100 nL compound (AID 1167); conditions: higher = more signal; note: test concentration not given here
[7] = basal 3T3-L1 adipocyte mitochondrial potential changes, profiling panel, cell-based, JC-1 fluorescence, 3T3-L1 adipocytes, 24 h, 100 nL compound (AID 1168); conditions: JC-1 mitochondrial fluorescence, higher = more signal, called active from +8 up or from −8 down; note: test concentration not given here
[8] = basal RPMI8226 mitochondrial membrane potential changes, profiling panel, cell-based, JC-1 fluorescence, 24 h, 100 nL compound (AID 1169); conditions: RPMI8226 myeloma, JC-1 mitochondrial potential fluorescence, higher = more signal; note: test concentration not given here
[9] = basal MM1S mitochondrial membrane potential changes, profiling panel, cell-based, JC-1 fluorescence, 24 h, 100 nL compound (AID 1170); conditions: higher = more signal; note: test concentration not given here
[10] = A549 lung cancer cell viability effects, profiling panel, resazurin fluorescence, 24 h, PK04 Diversity Set (AID 1171); conditions: higher = more signal, called active from +8 up or from −8 down; note: test concentration not given here
[11] = HepG2 liver cancer cell viability effects, profiling panel, resazurin fluorescence, 24 h, PK04 Diversity Set (AID 1172); conditions: higher = more signal; note: test concentration not given here
[12] = basal S. cerevisiae growth modulation, no modifier, primary screen, OD600, strain BY4716, 24 h, basal condition (AID 1173); conditions: OD600, 24 h, higher = more signal, called active from +8 up or from −8 down
[13] = MM1S myeloma cell viability, profiling panel, resazurin fluorescence, basal, 24 h, PK04 Diversity Set (AID 1174); conditions: higher = more signal, called active from +8 up or from −8 down;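 note: MM1S multiple myeloma cell line; test concentration not given here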
[14] = target: Dihydroorotate dehydrogenase (quinone), mitochondrial (Plasmodium falciparum (isolate 3D7)) (UniProt Q08210); experiment: PfDHODH enzyme inhibitors, primary screen, biochemical, C-terminal His tag, absorbance 600 nm (AID 1175); conditions: DCIP absorbance 600 nm, higher = more signal, called active from +8 up or from −8 down;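 note: recombinant parasite enzyme with a five histidine tag at its C terminus; test concentration not given here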
[15] = P. aeruginosa biofilm formation inhibitors, primary screen, strain PAO1, LB-PBS medium, absorbance 600 nm (AID 1176); note: test concentration not given here; conditions: P. aeruginosa PAO1 growth/biofilm, A600, 12 h; higher = more signal
[16] = S. cerevisiae RM11-1a growth modifiers, primary screen, strain RM11-1a, OD600, basal, 24 h (AID 1177); conditions: OD600, 24 h, higher = more signal, called active from +8 up or from −8 down;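 note: cultures grown under basal conditions with no added stressor; test concentration not given here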
[17] = E. coli acrAB mutant growth effects, primary screen, E. coli filamentation inducers, strain DRC39, OD650, 24 h (AID 1178); conditions: higher = more signal, called active from +8 up or from −8 down;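 note: growth measured as culture turbidity by optical density at 650 nm; test concentration not given here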
[18] = E. coli acrAB mutant growth effects, primary screen, E. coli filamentation inducers, strain DRC39, OD650, 48 h (AID 1179);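 note: screen aims at cell division blockers that make cells filament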; conditions: E. coli DRC39 delta-acrAB growth, higher = more signal, called active from +8 up or from −8 down
[19] = RPMI8226 myeloma cell viability, profiling panel, resazurin fluorescence, basal, 24 h, PK04 Diversity Set (AID 1180); conditions: higher = more signal;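 note: RPMI8826 multiple myeloma cell line at 5000 cells per well; test concentration not given here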
[20] = target: E3 ubiquitin-protein ligase XIAP (Homo sapiens) (UniProt P98170); experiment: XIAP binders, primary screen, biophysical, small-molecule microarray, fluorescence 635 nm (AID 1181); conditions: small-molecule microarray binding, higher = more signal;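 note: score merges 667 nm emission and signal to noise over triplicate slides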
Sequence of E3 ubiquitin-protein ligase XIAP (Homo sapiens) (P98170 whole entry, looked up): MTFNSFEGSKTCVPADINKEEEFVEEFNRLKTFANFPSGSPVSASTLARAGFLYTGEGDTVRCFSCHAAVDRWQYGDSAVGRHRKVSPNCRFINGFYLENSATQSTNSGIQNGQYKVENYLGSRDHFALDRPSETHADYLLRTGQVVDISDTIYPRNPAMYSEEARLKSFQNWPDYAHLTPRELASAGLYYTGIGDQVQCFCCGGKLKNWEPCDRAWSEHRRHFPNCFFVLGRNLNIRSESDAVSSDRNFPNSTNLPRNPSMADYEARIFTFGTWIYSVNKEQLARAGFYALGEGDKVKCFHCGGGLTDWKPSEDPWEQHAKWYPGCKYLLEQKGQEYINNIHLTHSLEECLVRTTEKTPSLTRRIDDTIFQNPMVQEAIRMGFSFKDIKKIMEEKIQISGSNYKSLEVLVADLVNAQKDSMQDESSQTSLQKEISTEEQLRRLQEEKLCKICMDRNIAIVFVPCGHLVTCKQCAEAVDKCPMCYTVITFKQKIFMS

Sequence of Dihydroorotate dehydrogenase (quinone), mitochondrial (Plasmodium falciparum (isolate 3D7)) (Q08210 whole entry, looked up): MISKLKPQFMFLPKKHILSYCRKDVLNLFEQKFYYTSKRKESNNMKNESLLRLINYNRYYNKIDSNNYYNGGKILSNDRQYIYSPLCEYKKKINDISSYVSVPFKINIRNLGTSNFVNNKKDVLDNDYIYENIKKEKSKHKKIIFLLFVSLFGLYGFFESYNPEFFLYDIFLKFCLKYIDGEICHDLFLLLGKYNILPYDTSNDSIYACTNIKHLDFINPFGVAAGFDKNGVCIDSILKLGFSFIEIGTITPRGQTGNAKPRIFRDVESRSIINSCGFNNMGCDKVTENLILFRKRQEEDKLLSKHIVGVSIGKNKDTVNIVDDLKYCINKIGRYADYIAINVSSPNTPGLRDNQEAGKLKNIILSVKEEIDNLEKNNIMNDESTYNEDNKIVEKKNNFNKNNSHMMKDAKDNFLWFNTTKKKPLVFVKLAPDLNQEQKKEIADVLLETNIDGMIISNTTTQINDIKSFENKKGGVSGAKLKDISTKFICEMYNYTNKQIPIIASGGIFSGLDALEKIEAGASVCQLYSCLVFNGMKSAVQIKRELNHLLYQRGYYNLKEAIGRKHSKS

Structure (SMILES) | z-score [1] | z-score [2] | z-score [3] | z-score [4] | z-score [5] | z-score [6] | z-score [7] | z-score [8] | z-score [9] | z-score [10] | z-score [11] | z-score [12] | z-score [13] | composite z-score [14] | z-score [15] | z-score [16] | z-score [17] | z-score [18] | z-score [19] | composite z-score [20]
CCN(CC)c1ccc(N2CC=CC34O[C@@H]5/C=C\CCCOC(=O)C5[C@H]3C(=O)N(CCO)[C@@H]4C2=O)cc1 (stereo not given in full) | 1.05 | 0.327 | 0.0797 | 0.727 | -0.509 | -0.451 | -0.381 (inactive) | -0.814 | -0.245 | -1.8 (inactive) | -1.46 | 0.245 (inactive) | -0.0391 (inactive) | 0.174 (inactive) | -0.606 (inactive) | 0.747 (inactive) | -1.16 (inactive) | -1.26 (inactive) | 0.547 | 0.56
COC(=O)[C@@]1(Cc2ccc(OC)cc2)[C@H]2c3cc(C(=O)N4CCCC4)n(Cc4ccsc4Br)c3C[C@H]2CN1C(=O)c1ccccc1 | -1.92 | -0.793 | -0.119 | -3.3 | -4.43 | 0.321 | -1.05 (inactive) | -0.822 | -2.91 | -2.75 (inactive) | -1.78 | 0.567 (inactive) | -8.06 (active) | 0.276 (inactive) | 0.576 (inactive) | -0.0289 (inactive) | -0.0187 (inactive) | 0.126 (inactive) | -4.31 | 0.244
CCOC(=O)C1=CCC(c2ccc(C)cc2)N(S(=O)(=O)c2ccc(C)cc2)C1 (stereo not given) | -1.25 | -0.825 | -0.743 | -0.537 | -1.37 | 5.35 | -1.08 (inactive) | 0.0194 | -1.82 | 0.697 (inactive) | 0.28 | 1.94 (inactive) | -0.714 (inactive) | -0.526 (inactive) | 0.173 (inactive) | 1.03 (inactive) | -0.764 (inactive) | -0.56 (inactive) | -1.63 | 0.128
Cc1ccc(S[C@]2(C(=O)NC(C)C)CC(=O)N(Cc3ccccc3Cl)[C@@H]2c2ccc(CO)cc2I)cc1 | -0.0542 | -0.05 | -0.125 | -2.71 | -1.58 | -1.08 | -0.443 (inactive) | -0.195 | -1.6 | 1.11 (inactive) | 0.36 | -3.93 (inactive) | -2.83 (inactive) | -0.766 (inactive) | 0.723 (inactive) | -1.89 (inactive) | 0.0051 (inactive) | -0.465 (inactive) | -2.24 | -0.074
CCCC[C@@H]1C[C@H]1[C@@H](NC(=O)c1ccco1)c1ccc(C(=O)OC)cc1 | -1.06 | -1.16 | -0.998 | -1.77 | -2.42 | -2.68 | -2.2 (inactive) | -0.705 | -1.19 | -0.136 (inactive) | -0.351 | 0.788 (inactive) | -0.184 (inactive) | -0.271 (inactive) | 0.812 (inactive) | -0.716 (inactive) | -1.03 (inactive) | -0.489 (inactive) | -0.826 | 0.104
OC([C@@H]1CC(c2ccccc2)=NO1)[C@H]1CC(c2ccccc2)=NO1 (stereo not given in full) | 1.51 | 0.222 | 1.59 | 0.703 | -0.132 | 1.05 | 0.635 (inactive) | -0.847 | 0.439 | 1.04 (inactive) | 0.447 | -1.39 (inactive) | 0.129 (inactive) | -0.543 (inactive) | -0.0704 (inactive) | 1.16 (inactive) | 2.32 (inactive) | 1.16 (inactive) | 0.236 | -0.159
C=CCNC(=O)[C@H]1[C@@H]2C(=O)O[C@@H](c3ccccc3)[C@@H](c3ccccc3)N2[C@@H](c2ccc(OCCO)cc2)[C@]12C(=O)N(C(=O)OCCOC)c1ccccc12 | 0.111 | 1.47 | -0.109 | -0.472 | -2.66 | 1.34 | 0.131 (inactive) | -0.562 | 0.465 | -0.918 (inactive) | -0.732 | 1.41 (inactive) | -0.738 (inactive) | 1.17 (inactive) | 1.11 (inactive) | 2.32 (inactive) | -0.595 (inactive) | -1.27 (inactive) | -0.0749 | -0.0969
COCCOC(=O)N1C(=O)[C@@]2(c3cc(C#CC4(O)CCCCCC4)ccc31)[C@H](c1ccc(O)cc1)N1[C@H](c3ccccc3)[C@H](c3ccccc3)OC(=O)[C@H]1[C@@H]2C(=O)Nc1nc2ccccc2s1 | 0.3 | 0.974 | 0.702 | -1.55 | -1.47 | -2.78 | -1.11 (inactive) | -0.876 | 0.18 | -0.006 (inactive) | -0.181 | -0.213 (inactive) | 0.0851 (inactive) | 0.811 (inactive) | 0.51 (inactive) | 0.443 (inactive) | -0.239 (inactive) | 0.208 (inactive) | -0.815 | 0.0679
O=C(O)[C@@]1(CCS(=O)(=O)c2ccccc2)COC(c2ccc(OCCCO)cc2)=N1 | 0.518 | -0.664 | -0.0551 | -1.69 | -0.658 | -1.13 | 0.148 (inactive) | 0.943 | -0.436 | 0.221 (inactive) | 0.444 | 0.0291 (inactive) | -0.21 (inactive) | 0.0614 (inactive) | -0.347 (inactive) | -0.197 (inactive) | -0.43 (inactive) | -0.216 (inactive) | 0.0149 | 0.0767
